# Source: PubChem (National Center for Advancing Translational Sciences (NCATS))
# TDP1 cell CPT = DT40-hTDP1 cell growth loss with CPT | chicken DT40 Tdp1-/-;hTDP1 cells + 20 nM CPT, ATP luminescence, 48 h | Potency, µM (series often up to 46.2 µM), for the others: at the highest dose activity change, negative = growth inhibition, hits mostly inhibitors | 420,000 tested, 12% active | AID 686979; note: potency is the fitted concentration of half-maximal effect; nearly all actives have a fitted effect of over 55% in size
#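 Cell growth measured by CellTiter-Glo luminescence after a minimum 48 h, 37 C compound exposure with 20 nM CPT in Tdp1-knockout DT40 cells stably expressing hTDP1, seeded 400/well; qHTS titration format.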
# IL-1B inflam inh = inflammasome signaling inhibition, IL-1 beta readout; THP-1 LPS/ATP IL-1B secretion, AlphaLISA, 16 h; stronger effect = lower value; activity change, % at 57.5 µM; 360,000 tested, 4.7% active; in the data active = activity change below about -50%; inconclusive = mostly about -30% to -49%
#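 Secreted IL-1B measured by AlphaLISA bead assay after 16 h compound exposure of THP-1 cells; compounds (final up to 57.5 uM) added 1 h before LPS (250 ng/mL) and ATP (1.25 mM) stimulation; lower signal means less secretion.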
# HT1080NT lethal = kills 2HG-producing HT-1080-NT fibrosarcoma cells; Potency, µM (doses to about 46.1 µM), for the others: top-dose activity, negative = less viability, most hits filed as cytotoxic; HT-1080-NT fibrosarcoma viability, CellTiter-Glo ATP luminescence, 48 h; 360,000 tested, 1.6% active;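 note: NT is the 2HG producing partner of a matched IDH1 knockdown line; potency is the fitted concentration of half-maximal effect; 0% = DMSO-treated cells and -100% = media-only wells without cells; nearly all actives have a fitted effect of over 55% in size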
#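 Toxicity toward the 2HG-producing NT line was scored as %Activity, normalised to DMSO and no-cell wells, from CellTiter-Glo luminescence after 48 hours' treatment.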
# HT1080 IDH1KD tx = HT-1080 IDH1 knockdown cell toxicity (counter line); AID 686971; HT-1080 IDH1 knockdown viability, ATP luminescence, 48 h; 360,000 tested, 2% active; Potency, µM (doses to about 46.1 µM), for inactives: at the highest dose activity, negative = toxicity, most hits filed as cytotoxic;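 note: potency is the fitted concentration of half-maximal effect; 0% = DMSO wells and -100% = cell-free medium wells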
#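 After a 2 h attachment period, IDH1KD HT-1080 cells took pin-transferred compound for 48 h at 37 °C; ATP-based luminescence after 10 min room-temperature reagent incubation reported viability.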
# ELG1 repair inh = inhibitors of ELG1-dependent DNA repair in HEK293T cells | HEK293T ELG1-luciferase reporter, luminescence, 16 h; DNA damage induced by 5-fluorouridine | AID 504467 | Potency, µM (series often up to 46.1 µM), for inactives: at the highest dose activity change, negative = inhibition, usual class: inhibitors | 330,000 tested, 2.3% active; note: potency is the fitted concentration of half-maximal effect; nearly all actives have a fitted effect of over 55% in size
#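 Step one: seed 2,000 cells per well. Step two: pin-transfer compound or DMSO alongside 5-fluorouridine. Step three: incubate 16 hr, 37 °C, 5% CO2. Step four: add ONE-Glo, wait 30 min, read luminescence.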
# DT40 TDP1 no CPT = qHTS for Inhibitors of human tyrosyl-DNA phosphodiesterase 1 (TDP1): qHTS in cells in absence of CPT; Potency, µM (top dose mostly 46.2 µM), for inactives: at the highest dose activity change, negative = growth inhibition, actives largely listed as inhibitors; DT40 Tdp1-/- hTDP1 cells, no CPT, ATP luminescence, 48 h; 420,000 tested, 15% active; AID 686978, 2013; note: potency is the fitted concentration of half-maximal effect; nearly all actives have a fitted effect of over 55% in size
#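 Growth kinetics read by CellTiter-Glo luminescence after ≥48 hr at 37 °C. Cells: DT40 Tdp1-/- stably carrying human TDP1, 400 per well, compound exposure in the absence of CPT (DMSO vehicle).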
# * = called active by the depositor; ? = inconclusive; · = not tested or not shown; [ ] = dose if it differs, or a comment. The list is not random: actives were taken first. Their share in the collection is about 19%. Unless noted, calls come from the whole dose curve; as a rule, active = well fitted curve in the direction sought with a large enough effect; inconclusive = small, poorly fitted or top-dose-only effect, or another doubt; inactive = no such curve, though single readings can be large; an effect the other way counts as inactive or inconclusive. Unless noted, % is set by controls: 0 for no effect and ±100 for the full control effect.
SMILES,TDP1 cell CPT,IL-1B inflam inh,HT1080NT lethal,HT1080 IDH1KD tx,ELG1 repair inh,DT40 TDP1 no CPT
CCn1c(SCC(=O)NC2CC2)nnc1-c1ccc(F)cc1,0.4%,-10.9,26.6%,11.1%,14.8%,15.1%
CCOC(=O)c1c(C)[nH]c(C)c1S(=O)(=O)N1CCC(C(=O)N2CCN(c3cccc(C)c3C)CC2)CC1,18.4µM*,·,·,·,·,?
COc1cc2c(cc1OC)C(c1cccc([N+](=O)[O-])c1)N(C(=O)c1ccc(F)cc1)CC2 (stereo unspecified),18.4µM*,?,?,?,?,13µM*
COc1ccc(C(=O)C2CCCN(Cc3c[nH]c4ccccc34)C2)c(OC)c1 (stereo unspecified),7.31µM*,?,?,?,1.6%,9.2µM*
Fc1ccccc1OCCSc1nnnn1-c1ccccc1,-27.6%,-1.9,12.2%,6.1%,?,-5.1%
CC(=O)c1ccc(OCC(=O)NC(=O)NC2CCCCC2)cc1,23.1µM*,31.8,-9.6%,-1.7%,5.0%,16.4µM*
COC(=O)C1CCN(CCCOc2ccc(CN3CCN(c4ccc([N+](=O)[O-])cc4)CC3)cc2)CC1,-84.1%,-20.3,?,?,-12.8%,20.6µM*
O=c1c2ccccc2nc(/C=C/c2ccc(O)cc2)n1CCc1ccccc1,7.31µM*,-26.7,?,?,23.1µM*,8.2µM*
CCOC(=O)c1ccc(S(=O)(=O)N2CCN(CC(O)COc3ccc(C#N)cc3)CC2)cc1 (stereo unspecified),?,7.7,-6.9%,13.9%,-10.5%,18.4µM*
OC[C@@H]1CN(Cc2ccco2)C[C@H](n2cnc3c(NCc4ccc(F)cc4)ncnc32)O1,-2.4%,0.0,17.9%,4.2%,·,-6.0%
O=[N+]([O-])c1ccc(O)c(C=NNc2ccc(S(=O)(=O)O)cc2)c1,-3.0%,0.5,2.8%,-1.7%,·,-22.2%
CCNC(=O)C1(C)CCN(C(=O)c2c(F)cccc2F)C1 (stereo unspecified),-4.2%,28.3,14.9%,20.8%,·,-5.6%
CC(C)[C@H]1COCCS(=O)(=O)N1Cc1ccccc1-c1ccccc1,?,10.1,-0.2%,0.2%,-11.4%,?
CCOc1ccccc1OCCCC(=O)Nc1ccc(Cl)c(S(=O)(=O)N2CCOCC2)c1,?,13.5,-12.2%,-23.7%,?,?
COc1ccc(C2c3[nH]c4ccccc4c3C[C@H]3C(=O)N(c4ccccc4C(=O)NCCN4CCOCC4)C(=O)N23)cc1 (stereo partly specified),23.1µM*,-0.6,-9.5%,-0.5%,?,?
CN(C(=O)c1ccc(Oc2ccc([N+](=O)[O-])cc2)cc1)C1CCCCC1,?,-20.3,?,-10.6%,-27.7%,23.1µM*
CC1(c2nnnn2-c2ccc3c(c2)OCCO3)CCC(=O)N1C1CCN(Cc2ccccc2)CC1 (stereo unspecified),0.4%,13.5,11.8%,5.6%,·,-29.9%
CCOc1ccccc1NC(=O)CSc1nc2c(oc3ccccc32)c(=O)n1-c1ccc(F)cc1,8.2µM*,·,·,·,·,6.51µM*
CCSc1nnc(NS(=O)(=O)c2ccc(C)cc2)s1,-20.8%,6.6,-0.7%,1.2%,6.4%,-16.2%
O=C(NCc1ccccc1)c1cc(=O)[nH]c2ccccc12,-3.8%,-20.2,1.4%,-5.2%,7.1%,1.7%
Cc1cc(-c2cc(F)cc3c2OC(CNC(=O)[C@@H]2CCC(=O)N2)C3)ccc1F (stereo partly specified),1.8%[9.04 µM],·,·,·,·,-17.3%
Fc1ccc(NC(=S)Nc2cc(-c3ccccc3)[nH]n2)cc1Cl,?,-25.8,?,?,?,?
C[C@@H]1CN(C2CCN(Cc3nc(C(c4ccccc4)c4ccccc4)no3)CC2)C[C@H](C)O1,-11.4%,5.0,-8.4%,-16.4%,-3.9%,?
O=C(N/N=C/c1cc(Cl)ccc1O)C(=O)Nc1ccccc1OC(F)(F)C(F)F,2.06µM*,39.4,?,?,?,1.84µM*
O=C(NC(NNc1ccc([N+](=O)[O-])cc1)(C(F)(F)F)C(F)(F)F)c1ccc(F)cc1,23.1µM*,1.7,-16.6%,-7.9%,6.7%,18.4µM*
SMILES,TDP1 cell CPT,IL-1B inflam inh,HT1080NT lethal,HT1080 IDH1KD tx,ELG1 repair inh,DT40 TDP1 no CPT
COc1cc(/C=C(/C#N)C(=O)Nc2ccccc2)ccc1OCc1ccc(C(=O)O)cc1,-21.7%,-2.6,1.8%,-0.3%,-19.9%,?
CN(C)CCCNC(=O)c1cc2sc3ccccc3c2s1,?,-118.0*,18.4µM*,18.4µM*,?,?
Cc1nn(C)cc1[C@@H]1C[C@H]2CN(Cc3cccc(Cl)c3)C(=O)[C@]23CCCN13,10.9%,-14.0,-6.7%,-7.2%,-4.4%,?
COc1ccc(OC)c(-c2cc(C(=O)Nc3cc(C)n(Cc4ccc(Cl)cc4)n3)no2)c1,?,87.0,?,-9.7%,20.6µM*,?
CC(C)(C)c1cc(NC(=O)c2cccnc2)no1,-0.9%,0.0,9.2%,1.3%,?,-12.7%
COc1cccc(/C=N/NC(=O)CN(C)S(=O)(=O)c2ccccc2)c1OC,-21.4%,0.0,-1.0%,-5.0%,?,-19.4%
O=C(CSc1cn(CC(=O)N2CCOCC2)c2ccccc12)N1CCOCC1,-21.0%,4.1,0.7%,-0.2%,14.4%,2.9%
CN1C(=O)C(c2cn(C)c3ccccc23)(c2cn(C)c3ccccc23)c2cc(Br)ccc21,-19.5%,17.8,0.3%,-14.8%,·,-25.2%
CCC(Sc1nc2cc3c(cc2c(=O)n1Cc1ccco1)OCO3)C(=O)Nc1cccc(OC)c1 (stereo unspecified),?,31.2,-18.4%,-29.0%,-22.4%,?
O=C(CN1C(=O)NC2(CCCCCCC2)C1=O)NCc1ccccc1Cl,-15.4%,-0.2,-12.3%,-13.1%,3.5%,?
COc1cc(NC(=O)c2cc(C)nc3c2c(C)nn3-c2ccccc2Cl)cc(OC)c1,?,·,·,·,·,23.1µM*
Cc1ccc(S(=O)(=O)NC(=O)C2(C)CCN2C(=O)Cc2ccc(Cl)cc2Cl)cc1 (stereo unspecified),?,-15.4,-10.5%,-4.8%,·,?
O=C(Nc1ccc2c(c1)CCCN2C(=O)c1cccs1)c1ccc(F)c(F)c1,16.4µM*,·,·,·,·,20.6µM*
Cc1nc2ccc([N+](=O)[O-])cc2nc1C,-22.9%,9.0,1.3%,0.4%,14.7%,5.6%
CC(=O)Nc1sc(C)c(C)c1C(=O)OCC(=O)N(C)c1c(N)n(Cc2ccccc2)c(=O)[nH]c1=O,12.7%,-0.3,-2.5%,-1.6%,7.8%,4.4%
O=C(c1ccncc1)N(Cc1cc2ccccc2[nH]c1=O)C1CCCCC1,?,5.2,7.08µM*,5.62µM*,?,?
CCN(CCCNC(=O)CN1N=C(c2ccccc2)CCC1=O)c1cccc(C)c1,-13.4%,·,·,·,·,-19.4%
